# Source: PubChem BioAssay
# Rows were chosen to be rich in hits. Some 4.1% of all compounds tested hit in one or more screens of this group.
# DAX1 inh-1: inhibitors of human orphan nuclear receptor DAX1 (NR0B1); HEK293 Gal4-DAX1 luciferase reporter, luminescence; inhibition, % at 6.75 µM; 340,000 compounds, 0.99% hits; AID 504766;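 active = inhibition above the mean over all tested compounds plus 3 SD, cut at about 4.2% in these data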;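 note: 0% = DAX1-transfected cells with DMSO and 100% = empty-vector control cells with DMSO; inhibition shows as a rise in luminescence from relieved DAX1 repression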
# Target sequence (P51843 207-470 limits assumed): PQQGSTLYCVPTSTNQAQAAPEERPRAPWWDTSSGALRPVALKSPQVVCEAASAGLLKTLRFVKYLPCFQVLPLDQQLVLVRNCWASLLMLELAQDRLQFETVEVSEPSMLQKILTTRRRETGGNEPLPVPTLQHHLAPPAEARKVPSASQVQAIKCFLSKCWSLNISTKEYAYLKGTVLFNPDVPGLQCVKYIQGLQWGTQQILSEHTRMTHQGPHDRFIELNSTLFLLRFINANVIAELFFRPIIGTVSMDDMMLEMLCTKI
# hgDAF-12 ag: activates the H. glycines DAF-12 receptor ligand-binding domain; HEK293 GAL4-hgDAF12 UAS-luciferase reporter, agonist luminescence; normalized to butyrate control; activation, % at 6.8 µM; 370,000 compounds, 1.8% hits; AID 687014;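 active = activation above a cutoff set at the mean of all screened compounds plus 3 SD, cut at about 10% in these data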;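 note: 0% = DMSO wells and 100% = sodium butyrate wells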
# DAX1 inh-2: inhibitors of DAX1 repression of SF-1 activated StAR promoter. HEK293T StAR-luciferase reporter, SF-1/DAX-1 repression relief. inhibition, % at 6.8 µM. 370,000 compounds, 1.1% hits;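 active = inhibition above the mean over all tested compounds plus 3 SD, cut at about 3.6% in these data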;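 note: 0% = DAX-1 cells with DMSO and 100% = cells lacking DAX-1 with DMSO; higher inhibition means more luminescence from relief of DAX-1 repression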
# ssDAF12 agonist: activators of S. stercoralis DAF-12 nuclear receptor. HEK293 ssDAF-12/GRIP1 lit1-tk-luc reporter, luminescence; % of 3 µM dafachronic acid response. activation, % at 6.8 µM. 370,000 compounds, 1% hits;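 active = activation above the mean over all tested compounds plus 3 SD, cut at about 0.9% in these data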;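 note: 0% = DMSO-only wells and 100% = 3 µM delta7-dafachronic acid wells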
# hcDAF-12 act: H. contortus DAF-12 activation, primary screen. HEK293 hcDAF-12 lit1-tk-luc reporter, luminescence; 0% DMSO, 100% Δ7-dafachronic acid. activation, % at 6.8 µM. 370,000 compounds, 1.4% hits. AID 652067;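 active = activation above the mean of all tested compounds plus 3 SD, cut at about 5.5% in these data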;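 note: 100% = response to 3 µM Δ7-dafachronic acid high control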
# Active calls of the source: *; nt = no result shown.
SMILES,DAX1 inh-1,hgDAF-12 ag,DAX1 inh-2,ssDAF12 agonist,hcDAF-12 act
Cc1ccsc1/C=N/n1c(-c2ccccn2)n[nH]c1=S,-0.7,-0.3,0.3,-1.3,5.7*
CCNC(=O)C(=O)Nc1ccc([N+](=O)[O-])cc1,4.7*,-0.8,-0.2,-0.3,-2.1
O=C(O)c1cc(S(=O)(=O)Nc2ccc3cn[nH]c3c2)ccc1O,0.7,4.4,-0.3,1.0*,4.6
O=C(Cn1nnc2ccccc21)NCc1ccccc1,3.0,10.8*,1.4,-0.7,2.8
COC(=O)C1CN(Cc2ccc(OC)cc2)CCS(=O)(=O)N1Cc1cn(Cc2ccc(C)cc2)nn1 (configuration not stated),nt,1.2,-1.5,-1.4,-1.4
Cn1c(C2CC(=O)N(Cc3ccccc3)C2)nc2ccccc21 (configuration not stated),2.0,1.4,-0.3,1.1*,-1.5
CCOC(=O)c1cnc2c(N=Nc3cccc(Cl)c3)c(N)nn2c1N,nt,1.2,-0.2,-0.8,0.8
CCC(NC(=O)C1CCCN(c2ncccn2)C1)c1ccccc1 (configuration not stated),nt,-1.1,0.3,-1.4,0.5
N[C@@H](Cc1ccc(O)c(O)c1)C(=O)O,1.8,-0.9,0.4,-0.8,-0.6
COc1cccc(CSc2nc3ccccc3[nH]2)c1,1.0,12.8*,2.1,-0.6,0.8
CS(=O)(=O)Nc1ccc2c(c1)ncn2CCc1ccccc1,0.6,-0.7,-0.2,-0.9,0.5
CC1=C(C(=O)OC2CCCC2)C(c2coc3ccccc3c2=O)C2=C(CCCC2=O)N1 (configuration not stated),-0.4,-0.3,-0.9,0.2,2.1
N/C(=N\C(=O)OCc1ccccc1)N(Cc1ccccc1)C(C#CC1=CCCCC1)Cc1ccccc1 (configuration not stated),nt,-3.3,-0.4,-0.4,0.3
O=C1C2CCCCC2C(=O)N1c1ccc(NC2CCCCC2)c([N+](=O)[O-])c1 (configuration not stated),-0.7,1.1,-0.5,-1.3,1.3
O=C(NC1=NCCS1)c1cccc(Br)c1,7.7*,11.0*,2.1,0.2,5.2
Cc1nc2c(C)cccn2c1/C(O)=C1\C(=O)C(=O)N(CCN(C)C)C1c1ccccc1 (configuration not stated),5.8*,-1.4,0.3,1.0*,-1.7
Cc1ccccc1-c1nc(-c2cccnc2)no1,1.9,10.5*,0.2,0.8,6.1*
C=CCNC(=O)O/N=C/c1csc([N+](=O)[O-])c1,nt,3.4,-1.3,-0.4,0.1
COc1cc(/C=N/N2CCN(Cc3ccc(C)cc3)CC2)cc(OC)c1O,0.0,-3.2,-0.9,-2.0,-3.2
COc1cccc(OC)c1NC(=O)CN1CCC(NC(=O)c2cccc(F)c2)CC1,-0.8,0.7,-0.2,-0.1,-1.3
COc1ccccc1CNC(=O)c1cc(-c2ccncc2)nc2c(Cl)cccc12,0.1,-0.3,1.7,0.6,6.0*
CCCCCCn1cc(CN2CC(N3CCN(C4CCN(C)CC4)CC3)CS2(=O)=O)nn1 (configuration not stated),nt,-3.7,4.4*,-1.0,-0.7
O=C(N=C1c2ccccc2CN1c1cccc(Cl)c1)c1cccnc1,-0.7,10.8*,0.6,-0.1,3.5
Cc1cc(C)nc(NS(=O)(=O)c2ccc(NC(=O)c3ccccc3C)cc2)n1,0.9,-3.0,0.3,-1.2,-0.7
O=C(Nc1ccc(F)cc1)Nc1ccc(Oc2ncnc3cc(Cl)ccc23)nc1,0.7,-1.0,0.0,-1.2,0.2
SMILES,DAX1 inh-1,hgDAF-12 ag,DAX1 inh-2,ssDAF12 agonist,hcDAF-12 act
Cn1c(N2CCOCC2)c(/C=N/O)c2ccccc21,7.5*,0.8,0.5,-0.5,4.8
CCCCC(=O)Nc1cc2nn(-c3ccc(OC)cc3)nc2cc1C,-0.6,4.8,0.6,-1.4,1.1
Cc1cc(Nc2ccc(F)cc2F)n2ncnc2n1,4.9*,1.2,-0.1,-1.3,-0.8
Cc1cc2oc(C(=O)NCC(c3ccco3)N3CCCC3)c(C)c2cc1C (configuration not stated),1.7,4.3,2.2,3.6*,2.8
COCCN(C(=S)Nc1cccc(C)c1C)C(C)c1ccco1 (configuration not stated),8.3*,0.5,1.0,-1.3,-0.6
C/C(CC(=O)NCc1ccccc1)=N\NC(N)=S,-0.2,-1.3,-0.7,-1.4,-0.9
COc1cccc(C(=O)Nc2cccc(-c3ccc(N4CCOCC4)nn3)c2)c1,0.8,4.5,4.0*,-0.5,0.3
COc1cc(C2C(C(C)=O)=C(O)C(=O)N2CCc2c[nH]c3ccccc23)ccc1O (configuration not stated),1.5,2.3,1.2,0.2,-0.5
COCCCNC(=S)NC(=O)c1ccc(C)cc1,0.7,13.0*,3.4,0.8,6.2*
CCc1ccc(N(CC(=O)N2CCOCC2)S(C)(=O)=O)cc1,6.7*,-3.2,0.0,-0.9,-0.3
CCc1ccc2nc(NC(=O)c3cc(C)on3)sc2c1,-2.1,12.0*,-0.8,-0.4,5.2
CN(C)S(=O)(=O)c1ccc(Cl)c(NC(=O)COc2ccccc2[N+](=O)[O-])c1,0.7,-1.4,-0.8,0.9*,-1.2
Oc1ccc(-c2csc(Nc3ccccn3)n2)cc1,4.7*,11.4*,0.9,0.1,4.8
O=C1CSC(=S)N1c1cccc(F)c1,1.8,-1.6,0.1,-1.7,-0.3
Nc1[nH]c(C(=O)c2ccccc2)c(-c2ccc(Br)cc2)c1C(=O)NCCCN1CCOCC1,nt,-3.0,nt,-1.0,-0.8
Cc1cc(CNC(=O)c2ccc3oc(C(C)C)nc3c2)nn1C,1.2,-0.1,0.0,-0.8,1.0
COCC(=O)N1CC[C@H]2[C@@H]1c1cc(-c3cccc(OC)c3)ccc1N(C)[C@H]2CO,nt,-2.5,-0.8,-2.1,-2.2
Cc1cnc(C)c(Nc2nc(C(N)c3ccccc3)cs2)n1 (configuration not stated),nt,2.0,0.7,-0.9,3.5
Cc1ccc(CS(=O)(=O)c2cn(CC(=O)N3CCOCC3)c3ccccc23)cc1,-0.1,1.4,0.3,-0.5,1.4
Cn1ccsc1=NC(=O)c1ccccc1F,0.2,4.8,0.0,-0.8,-1.1
COc1cc(NC(=O)C/C(C)=N/NC(=O)Cc2ccc(Cl)cc2)c(OC)cc1Cl,-0.2,-4.4,0.0,-0.8,-2.0
C=CCNC(=O)C12CCC(C)(C(=O)[C@H]1Br)C2(C)C (some centres not stated),6.9*,0.0,0.1,-0.3,1.1
CCCCn1c(N)c(N(CC)C(=O)C2=COCCO2)c(=O)[nH]c1=O,1.0,2.0,3.9*,-0.2,-0.3
COc1cc(NC(=O)C2C3C=CC(C3)C2C(=O)O)ccc1NC(=O)c1ccccc1 (configuration not stated),0.2,-2.3,-0.2,-1.4,-2.7
C=CCNC(=O)CCc1nnc(C2(c3ccc(Cl)cc3)CCC2)o1,1.1,12.2*,1.2,-0.5,2.6
CSc1nnc(N2C(=O)C(O)=C(C(=O)c3ccc(C)o3)C2c2ccc(C)cc2)s1 (configuration not stated),1.6,11.1*,1.7,-0.1,4.9
Cc1cc(NS(=O)(=O)c2ccc(NC(=O)Cc3ccccc3)cc2)no1,nt,-1.8,-0.6,-0.8,-1.5
